Shown are actives, neighbours in structure and some others; about 2.4% of the full set was active somewhere.
TMEM16A inh = mouse TMEM16A channel inhibition, primary screen; HEK293 TMEM16A/YFP iodide influx fluorescence, ionomycin; Q8BHY3; 310,000 compounds, 1.2% hits; normalized B-score (activity score, 25-100; higher = stronger inhibition) at 10 µM;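 active means ratio plate-corrected score three or more library SD toward inhibition, starting fluorescence score within five deviations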;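 further: score derived from kinetic fluorescence span divided by baseline fluorescence per well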
Target sequence (Q8BHY3 whole entry, looked up): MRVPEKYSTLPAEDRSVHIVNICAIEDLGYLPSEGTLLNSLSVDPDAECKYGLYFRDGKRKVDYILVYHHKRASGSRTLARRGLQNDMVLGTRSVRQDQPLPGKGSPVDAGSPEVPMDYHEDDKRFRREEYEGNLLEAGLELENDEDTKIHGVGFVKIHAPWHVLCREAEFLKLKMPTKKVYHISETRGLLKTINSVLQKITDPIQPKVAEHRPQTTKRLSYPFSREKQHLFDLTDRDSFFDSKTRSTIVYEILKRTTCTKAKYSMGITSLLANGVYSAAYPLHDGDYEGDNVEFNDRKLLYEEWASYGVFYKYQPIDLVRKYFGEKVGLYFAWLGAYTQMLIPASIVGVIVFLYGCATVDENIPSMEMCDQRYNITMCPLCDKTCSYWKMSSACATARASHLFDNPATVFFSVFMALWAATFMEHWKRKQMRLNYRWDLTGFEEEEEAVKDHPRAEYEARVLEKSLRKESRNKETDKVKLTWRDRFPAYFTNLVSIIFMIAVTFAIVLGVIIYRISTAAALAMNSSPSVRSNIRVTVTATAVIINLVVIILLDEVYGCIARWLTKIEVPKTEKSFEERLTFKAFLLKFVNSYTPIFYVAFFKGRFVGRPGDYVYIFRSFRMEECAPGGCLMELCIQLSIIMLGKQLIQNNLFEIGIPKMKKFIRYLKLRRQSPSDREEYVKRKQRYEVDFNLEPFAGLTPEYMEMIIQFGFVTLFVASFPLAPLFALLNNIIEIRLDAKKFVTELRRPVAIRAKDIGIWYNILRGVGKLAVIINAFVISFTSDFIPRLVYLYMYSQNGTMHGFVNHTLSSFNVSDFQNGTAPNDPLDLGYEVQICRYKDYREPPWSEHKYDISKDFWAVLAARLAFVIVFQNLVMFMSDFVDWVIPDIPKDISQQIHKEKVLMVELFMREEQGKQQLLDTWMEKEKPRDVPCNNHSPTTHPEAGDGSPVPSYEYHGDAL
CHT inh = inhibitors of human choline transporter CHT. B-score at 10 µM. AID 488975. Q9GZV3. 310,000 compounds, 0.86% hits. CHT-expressing cells, membrane potential dye, choline response; hits give low values;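 active means B-score over 3 SD under the library average, and starting fluorescence ratio not unusually high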;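 further: choline stimulus applied at its EC90 after an EC20 pre-addition; B-score computed on integrated fluorescence ratio after choline addition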
ANO1 activ = activates or potentiates the mouse TMEM16A chloride channel; 340,000 compounds, 0.3% hits; AID 623877; Q8BHY3; B-score at 10 µM; HEK293 TMEM16A/YFP-H148Q/I152L, iodide quench fluorescence; hits give low values;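 active means fluorescence-ratio B-score plate-corrected deviation score at least 3 library SD below zero, with starting fluorescence score within 5 deviations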;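 further: channel opened by trigger with iodide after compound preincubation; score built on the fluorescence ratio of max minus min over baseline; more negative score means more quench and so TMEM16A activation or potentiation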
CHT allo act = allosterically activates the human high affinity choline transporter; B-score at 10 µM; Q9GZV3; CHT-expressing cells, membrane potential dye, choline EC20; hits give high values; LV-AA mutant CHT in HEK293 cells; 310,000 compounds, 0.49% hits;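 active means initial fluorescence not abnormally high and integrated response B-score, plate-corrected, over 3 SD above library mean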
CHT activ conf = confirmation of human choline transporter (CHT) activators; 2,500 compounds, 91% hits; activation, % at 10 µM; CHT-expressing cells, membrane potential dye fluorescence (FDSS); % of choline EC20–EC90 response window; HEK293 expressing CHT LV-AA mutant; choline added at its EC20; shares compounds with CHT allo act; AID 504833;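 active means primary screen active, with duplicate mean activation above negative control mean plus 3 SD, cut at about 11% in these data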
HEK293 MP dye = CHT activator counter-screen hit in parental HEK293 cells. shares compounds with CHT allo act. membrane potential dye fluorescence (FDSS); measured after EC20 choline addition. ratio readout change at 10 µM, hits read low. 2,500 compounds, 62% hits. AID 623908;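 active means duplicate-averaged ratio beyond 3 SD from buffer wells, up or down, though filed actives are nearly all decreases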
Numbers without * were called inactive; i = inactive; / = no result given.

SMILES | TMEM16A inh | CHT inh | ANO1 activ | CHT allo act | CHT activ conf | HEK293 MP dye
CCCC1(CCC)C(=O)NC(=Nc2ccc(C)cc2)NC1=O | i | i | / | i | / | /
CN1CCc2nc3sc(C#N)c(N)c3c(-c3cccs3)c2C1 | i | i | i | 8.5* | 39* | -59*
CCCCCn1c(=O)c(C(=O)NCc2ccncc2)c(O)c2ccccc21 | 25* | i | i | i | 31* | i
CCN(CC)CCN1Cc2ccccc2C1=N | i | i | i | 11* | 75* | -73*
CCCC(CCC)C(=O)OC[N+](C)(C)CCOC(=O)C(O)(c1ccccc1)C1CCCC1 (stereo not given) | i | i | i | i | / | /
CNC(=S)N(C)CCc1cc2c(c(OC)c1/C=C1/C(=O)NC(=O)N(C)C1=O)OCO2 | i | i | i | 6.6* | 37* | -54*
c1ccc(N2C3C4CC(C5CCCC54)C32)cc1 (stereo not given) | / | / | i | / | / | /
Clc1ccc(CCC(Cn2ccnc2)Sc2c(Cl)cccc2Cl)cc1 (stereo not given) | i | i | i | i | 30* | -27*
S=C(N1CCCCCC1)N1CC1 | / | / | i | / | / | /
CCCCn1c(O)c(C(C)=NCCCn2ccnc2)c(=O)[nH]c1=O | i | i | i | i | / | /
CCC(=NCc1cccnc1)c1c(O)n(-c2ccc(C)cc2)c(=O)[nH]c1=O | i | i | i | i | / | /
O=[N+]([O-])c1ccc(N2CCNCC2)cc1NCC1CCCO1 (stereo not given) | i | i | i | 9* | 56* | -66*
Cc1cccc(N2C(=O)NC(=O)/C(=C\c3ccc4c(c3)CCCN4Cc3ccccc3)C2=O)c1 | i | i | i | i | / | /
CC(C)CC(N(C)C)C1(c2ccc(Cl)cc2)CCC1 (stereo not given) | / | / | i | / | / | /
O=C(c1ccco1)c1cn(Cc2ccccc2)c2ccccc12 | i | i | i | 7.4* | 23* | i
CCOC(=O)c1ccc(-[n+]2c(-c3ccccc3)cc(-c3ccccc3)cc2-c2ccccc2)cc1 | i | i | -14* | 7.7* | 63* | i
O=[N+]([O-])c1ccc(N2CCNCC2)cc1N1CCCCC1 | i | i | i | i | / | /
Cc1cc(C)[n+](CCCC[n+]2c(C)cc(C)cc2C)c(C)c1 | i | i | i | 7.9* | 73* | -99*
CN(C)C(=O)Oc1cccc(OCc2n(C)c3ccccc3[n+]2C)c1 | i | i | i | 7* | 55* | -42*
CN(C)c1ccc(-[n+]2c(-c3ccccc3)cc(-c3ccccc3)cc2-c2ccccc2)cc1 | / | / | i | / | / | /
Cc1cc(C)n2nc(C)[n+](C)c2n1 | i | i | i | 8* | 60* | -34*
CC(=NCCCn1ccnc1)c1c(O)n(C)c(=O)n(C)c1=O | i | i | i | i | 48* | -34*
N=C1c2ccccc2CN1CC(=O)c1ccccc1 | i | i | i | i | / | /
Cc1c2cnn(CC(=O)N3CCC4(CC3)OCCO4)c(=O)c2c(C)n1Cc1ccc(F)cc1 | i | i | i | i | / | /
COCCN1Cc2cc(=O)n3c([nH]c4ccccc43)c2C1=N | i | i | i | i | 53* | -42*
SMILES | TMEM16A inh | CHT inh | ANO1 activ | CHT allo act | CHT activ conf | HEK293 MP dye
COc1ccc(C(=O)OC2C[C@H]3CC[C@H](C2)N3C)cc1OC (stereo not given in full) | i | i | i | 6.6* | 40* | -32*
COC(=O)C1=C(c2ccccc2OCc2ccccc2)C[C@@H]2CC[C@H]1N2C(=O)NCCN1CCOCC1 | / | / | i | / | / | /
CN(C)C(=O)CSc1nnc([C@@H](N)Cc2ccccc2)o1 | i | i | i | i | / | /
O=[N+]([O-])c1ccc(N2CCCNCC2)c2ncccc12 | i | i | i | 9.3* | 48* | -89*
CCC(=NCc1ccco1)c1c(O)[nH]c(=O)[nH]c1=O | i | i | i | i | / | /
CCCCn1c(N)c(C(=O)NCCN2CCOCC2)c2nc3ccccc3nc21 | i | i | i | i | / | /
O=[N+]([O-])c1ccc(C(c2ccc([N+](=O)[O-])cc2)c2ccc([N+](=O)[O-])cc2)cc1 | / | / | i | / | / | /
COc1ccc(NC(=O)c2cc([N+](=O)[O-])ccc2N2CCNCC2)cc1 | i | i | i | i | 54* | -59*
CCOC(=O)CCN=Cc1c(O)n(-c2ccc(Br)cc2)c(=O)[nH]c1=O | i | i | i | i | / | /
NCCCC(=O)OC1N=C(c2ccccc2Cl)c2cc(Br)ccc2NC1=O (stereo not given) | i | i | i | i | / | /
CCOc1cc(-c2nc3c(C)cccn3c2NCC2CCCO2)ccc1O (stereo not given) | i | i | i | 6.4* | 56* | -34*
C[n+]1c(-c2ccccc2)cc(-c2ccc(Cl)cc2)cc1-c1ccccc1 | i | i | i | 7.2* | 30* | -29*
Cn1cnc([N+](=O)[O-])c1Sc1ccc([N+](=O)[O-])cc1 | i | i | i | i | / | /
COC(=O)C1=C(c2cc3ccccc3o2)C[C@@H]2CC[C@H]1N2C(=O)NCc1ccco1 | i | i | i | i | / | /
O=C(CF)N(O)c1ccc(C=Cc2ccccc2)cc1 | / | / | i | / | / | /
Cc1cc(-c2ccccc2)cc(C)[n+]1Cc1ccccc1 | i | i | i | 7.4* | 12* | -29*
CN1CCN(c2ccc3nccnc3c2)CC1 | i | i | i | i | 16* | i
COc1ccc(OCC(=O)N2CCN(C/C=C/c3ccccc3)CC2)cc1 | i | i | i | i | / | /
CCC1C2CC3C4N(C)c5ccccc5C45CC(C2C5O)N3[C@@H]1O (stereo not given in full) | i | i | i | i | / | /
Cn1c(O)c(C(=Nc2ccccc2)SCc2ccc(Cl)cc2)c(=O)n(C)c1=O | i | i | i | i | / | /
N=C1c2ccccc2CN1c1ccc(F)c([N+](=O)[O-])c1 | i | i | i | i | 46* | -26*
O=[N+]([O-])c1ccc(N2CCCC2)cc1N/N=C1\CN2CCC1CC2 | i | i | i | 6.5* | 55* | -73*
N=C1c2ccccc2CN1c1cccc([N+](=O)[O-])c1 | i | i | i | i | 54* | -38*
Cc1cc(=O)oc2cc(OCC(=O)N3C[C@H]4C[C@@H](C3)c3cccc(=O)n3C4)c(Cl)cc12 | i | i | i | i | / | /
O=[N+]([O-])c1ccc(C[n+]2c(-c3ccccc3)cc(-c3ccccc3)cc2-c2ccccc2)cc1 | i | i | i | i | 49* | -47*
O=C1Nc2ccccc2/C1=C/c1cnc[nH]1 | i | i | i | i | 45* | -30*
